PubChem BioAssay AID687030 (Broad Institute, 2013)
Out of some 1,400 compounds screened, about 10 (0.7%) were called active. A selection follows. Potency and affinity values are given separately. Unmarked numbers belong to inactive results. The rule behind the calls is not given here.

Assay: BHK-21 cell toxicity, dose response, cytotoxicity control, plate reader, cherry-pick samples (AID 687030);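 note: cells were exposed to compound for three days before reading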
Settings: BHK-21 cells; series mostly up to 19.5 µM; activity change, negative = toxicity: at the top concentration

SMILES	activity change, negative = toxicity
O=C(c1cc(C2CC2)on1)N1CCCC(N2CCN(c3cccc(C(F)(F)F)c3)CC2)C1 (centres undefined)	1.75%
O=C(c1ccncc1)N1CCCC(N2CCN(c3cccc(C(F)(F)F)c3)CC2)C1 (centres undefined)	1.83%
O=S(=O)(NCc1c(Cl)cccc1Oc1ccccc1)c1ccccc1	-4.45%
CCOc1ccc(C(=O)NCC(=O)N2CCCCCCC2)cc1	-5.62%
O=C(O)C[C@H]1C=C[C@@H](NC(=O)CCN2CCCCC2)[C@@H](CO)O1	6.26%
CC1CCOC(c2coc3ccccc3c2=O)O1 (centres undefined)	-2.55%
COc1ccc(Br)cc1[C@H]1[C@H]2C=CC[C@@H](C)[C@@H]2C(=O)N1Cc1ccccc1	4.79%
O=C(Nc1cccc(-n2cnnn2)c1)C1CCCN(C(=O)Cc2cccc(Cl)c2)C1 (centres undefined)	1.47%
CC(C)CN(C(=O)c1cc(Cl)nc2ccccc12)c1c(N)n(Cc2ccccc2)c(=O)[nH]c1=O	4.68%
O=C(O)[C@H]1[C@H](CO)[C@H]2Cn3c(ccc(/C=C/c4ccccc4)c3=O)[C@H]2N1C(=O)c1cnccn1	-3.31%
CN(CC(=O)Nc1ccc(F)cc1)C(=O)COC(=O)c1nc(Cl)ccc1Cl	3.06%
CC(C)(C)OC(=O)CNC(=O)c1[nH]cnc1C(=O)N[C@@H](Cc1ccccc1)C(=O)OC(C)(C)C	7.08%
CCOc1ncccc1C(=O)NNC(=O)c1cccc(S(=O)(=O)Nc2ccccc2OC)c1	2.97%
COc1cccc(N2CCN(C(=O)c3cccc(NC4=NC5CS(=O)(=O)CC5S4)c3)CC2)c1 (centres undefined)	-7.17%
CC(=O)Nc1cccc2ncccc12	-1.27%
COc1cc(NC(C)=O)c2ncccc2c1Br	7.72%
OC(COC(c1ccc(F)cc1)c1ccc(F)cc1)CN1CCCC1 (centres undefined)	3.3%
Cc1ccc(C(=O)Nc2ccc(CN3CCCCC3)cc2)c(C)c1	4.85%
CN1CCC2CC1c1cc(-c3ccc(C(F)(F)F)cc3)ccc12 (centres undefined)	6.96%
O=C(C[C@@H]1CC[C@H]2[C@@H](COC[C@@H](O)CN2Cc2cccc(Cl)c2)O1)N1CCOCC1	-4.37%
O=C(C[C@H]1CC[C@H]2[C@@H](COC[C@@H](O)CN2Cc2cccc(C(F)(F)F)c2)O1)NCc1ccc(F)cc1	3.27%
C[C@@H]1CCCCO[C@H](CN(C)S(=O)(=O)c2ccccc2)[C@@H](C)CN([C@@H](C)CO)C(=O)c2cc(NC(=O)CCCN(C)C)ccc2O1	1.9%
COc1ccc(S(=O)(=O)N(C)C[C@@H]2Oc3ccc(NS(=O)(=O)c4ccccc4)cc3C(=O)N([C@H](C)CO)C[C@H]2C)cc1	3.26%
CCNC(=O)C[C@H]1CC[C@H]2[C@@H](COC[C@@H](O)CN2Cc2ccc(Cl)c(Cl)c2)O1	-6.91%
CCNC(=O)C[C@H]1CC[C@H]2[C@@H](COC[C@H](O)CN2Cc2ccc(Cl)c(Cl)c2)O1	0.129%
CCC1CN(S(=O)(=O)c2ccc3c(c2)NC(=O)CC(=O)N3)c2cc(Cl)ccc2O1 (centres undefined)	1.53%
Cc1cc(OCC(=O)NC(Cc2c[nH]c3ccc(O)cc23)C(=O)O)c2c(C)c(C)c(=O)oc2c1 (centres undefined)	1.75%

SMILES	activity change, negative = toxicity
COc1cccc(CNC(=O)[C@@H]2CCCN2C(=O)[C@H]2CCCCN2C(=O)c2ccc(Cl)cc2)c1	-5.85%
CCCCn1c(N)c(N(CC)C(=O)c2cc(C)cc(C)c2)c(=O)[nH]c1=O	-0.06%
CC(C)CCC(O)(c1ccccc1)C(CN1CCOCC1)c1ccccc1 (centres undefined)	0.142%
C[C@@H]1CCCCO[C@H](CN(C)S(=O)(=O)c2ccc(Cl)cc2)[C@H](C)CN([C@H](C)CO)C(=O)c2cc(N(C)C)ccc2O1	3.31%
C=CCOc1ccccc1CN1CCC(Cc2ccccc2)CC1	-7.66%
C[C@@H]1CCCCO[C@@H](CN(C)C(=O)c2ccccc2)[C@@H](C)CN([C@H](C)CO)C(=O)c2cc(NC(=O)CCC(F)(F)F)ccc2O1	1.72%
CC1(C)CN(Cc2cccnc2)C(=O)[C@H]1CC(=O)Nc1ccc(Br)cc1	-3.75%
Cc1cc(NC(=O)Cn2c(=O)oc3ccc(Cl)cc32)no1	-5.82%
CC(C)(C)NC(=O)c1cccc(NC(=O)c2ccc3c(c2)C(=O)N(C(C)(C)C)C3=O)c1	3.1%
COc1cc(OC)cc(C(=O)Nc2ccc3nc4n(c(=O)c3c2)CCCC4)c1	-2.03%
CN(Cc1ccc(Cl)c(Cl)c1)C(=O)C1CC(=O)N(c2ccc3c(c2)OCCO3)C1 (centres undefined)	4.82%
COc1ccc(CN2C(=O)CCC2(C)c2nnnn2Cc2ccccc2)cc1 (centres undefined)	-0.033%
Cc1cc(C)c(OCCCNC2CCCC2)c(Br)c1	-1.02%
COc1cc(O)c(C(CC(=O)N2CCCC(C)C2)c2cc(OC)c(OC)c(OC)c2)c(OC)c1 (centres undefined)	-0.011%
CN(C)c1ccc(CC(=O)N2CCCC(c3cc(C(=O)Nc4ccc(F)c(Cl)c4)no3)C2)cc1 (centres undefined)	-3.81%
C/C=C/c1cnc2c(c1)C(=O)N([C@H](C)CO)C[C@H](C)[C@H](CN(C)S(=O)(=O)c1ccccc1)O2	-4.37%
Cc1ccc(S(=O)(=O)N2CC[C@@H]3[C@H](CO)Nc4ccc(-c5ccccc5F)cc4[C@@H]32)cc1	1.83%
COc1ccc(-c2ccc3c(c2)[C@H]2[C@H](CCN2C(=O)CN2CCOCC2)[C@@H](CO)N3)cc1	-1.16%
Cc1ccc(CNC(=O)[C@H](C)N2C(=O)N3CCc4c([nH]c5ccccc45)[C@@]3(C)C2=O)cc1	2.09%
C/C(=N/NC(=O)CCC(=O)Nc1cccc(Cl)c1)c1ccc(C)cc1	3.02%
CC(C)(C)NC(=O)C(c1cccc2ccccc12)n1c(=O)c(-c2ccccc2)nc2ccccc21 (centres undefined)	-11.1%
CCOc1ncccc1C(=O)OCC(=O)NCc1ccc(C(=O)OC)cc1	3.61%
C[C@@H]1CCCCO[C@H](CN(C)C(=O)Nc2cccc3ccccc23)[C@@H](C)CN([C@@H](C)CO)C(=O)c2cc(NS(=O)(=O)c3cn(C)cn3)ccc2O1	-3.64%
CCn1c(SCc2cccc(F)c2)nnc1-c1ccncc1	6.68%
Cc1cccc(C)c1-n1nnnc1C1(C)CCC(=O)N1Cc1cccnc1 (centres undefined)	2.93%
O=C(NCC1CCCCC1)[C@@H]1[C@@H](CO)[C@@H]2Cn3c(cccc3=O)[C@H]1N2CCc1ccccc1	-0.648%
C[C@H]1CCCCO[C@H](CN(C)C(=O)Nc2ccc(C(F)(F)F)cc2)[C@@H](C)CN([C@@H](C)CO)C(=O)c2cc(NC(=O)C3CCCCC3)ccc2O1	3.54%
